TDP1 block – blocks human tyrosyl-DNA phosphodiesterase 1; AID 485290; Potency, µM (highest dose often 130 µM), for inactives: at the top dose activity change, negative = inhibition, hits mostly inhibitors; Q9NUW8; recombinant TDP1, AlphaScreen DNA substrate cleavage; hit rate 0.28% among 350,000; further: potency means the concentration at half of the fitted maximal effect; on the % scale 0 is the no-effect control and ±100 the full control effect; nearly all actives have a fitted effect of over 40% in size
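Recombinant human Tdp1 (E. coli-expressed, 1 nM final) preincubated with compounds 15 min at room temperature, then 5'-biotin/3'-phosphotyrosine-FITC DNA substrate (15 nM final) added for 5 min. AlphaScreen beads (10 ug/ml final) added 10 min; cleavage lowers signal.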
G9a inh-1 – blocks human histone lysine methyltransferase G9a | Q96KQ7 | G9a H3K9 monomethylation, AlphaScreen, 2 h | Potency, µM (top dose mostly 102 µM), inactives show top-dose activity, negative = inhibition, most hits filed as inhibitors | hit rate 8.8% among 350,000 | AID 504332; further: potency means the concentration at half of the fitted maximal effect; on the % scale 0 is the no-effect control and ±100 the full control effect; nearly all actives have a fitted effect of over 75% in size
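Enzyme 20 nM + cpd, 15 min RT; add b-H3K9 pep 500 nM / SAM 20 uM; 2 h RT; anti-H3K9me1 Ab 0.5 ug/mL + SA donor / anti-rabbit acceptor beads 20 ug/mL each, 10 min; AlphaScreen read.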
HP1b chromo inh – inhibitors of HP1-beta chromodomain binding to methylated histone tails | P83916 | Potency, µM (doses to about 114 µM), without a hit: top-dose activity change, negative = inhibition, most hits filed as inhibitors | AID 540317 | hit rate 0.56% among 390,000 | AlphaScreen HP1-beta / biotin-H3K9me3 peptide binding; further: potency means the concentration at half of the fitted maximal effect; nearly all actives have a fitted effect of over 70% in size
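HP1-beta protein (50 nM final) preincubated 30 min at room temperature with biotinylated H3(1-18)K9me3 peptide (50 nM) in PBS pH 7.4, 0.01% Tween-20, then compound added for 30 min. AlphaScreen streptavidin donor/nickel chelate acceptor beads (10 ug/mL final), 30 min dark, luminescence read.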
Sfp inh – inhibitors of Bacillus subtilis Sfp phosphopantetheinyl transferase; Biochemical Sfp PPTase activity, qHTS; Potency, µM, inactives show largest response in the series, negative = inhibition, usual class: inhibitors; AID 1490; Q9F4F7; hit rate 3.5% among 310,000;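 further: the enzyme is Sfp with the accession as filed and its product quenches rhodamine fluorescence; potency means the concentration at half of the fitted maximal effect; 0% = enzyme reaction without inhibitor and -100% = no enzyme wells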
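After 15 min at room temperature with compound, 15 nM Sfp received 5 uM rhodamine-CoA plus 12.5 uM BHQ-2-ybbR (50 mM Hepes pH 7.6, 10 mM MgCl2). Rate came from the fluorescence difference over 30 min, ex 525/em 598 nm.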
BAZ2B inh – BAZ2B (human) inhibition. Q9UIF8. AlphaScreen BAZ2B-H3K14Ac peptide displacement. Potency, µM (series often up to 114 µM), for the others: top-dose activity change, negative = inhibition, hits mostly inhibitors. hit rate 4.4% among 360,000. AID 504333; further: potency means the concentration at half of the fitted maximal effect; on the % scale 0 is the no-effect control and ±100 the full control effect; nearly all actives have a fitted effect of over 60% in size
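BAZ2B (50 nM) with biotin-H3(5-23)K14Ac peptide (50 nM) in PBS pH 7.4, 0.01% Tween-20, preformed 30 min, then compound 30 min at room temperature; top concentration 110uM. AlphaScreen streptavidin donor/nickel chelate acceptor beads (10 ug/mL final), 20 min dark, signal read.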
JMJD2A Tudor inh – inhibitors of human JMJD2A Tudor domain; AID 504339; hit rate 4.4% among 390,000; Potency, µM (highest dose often 114 µM), without a hit: top-dose activity change, negative = inhibition, hits mostly inhibitors; AlphaScreen JMJD2A-Tudor / H3K4me3 peptide binding; O75164; further: potency means the concentration at half of the fitted maximal effect; on the % scale 0 is the no-effect control and ±100 the full control effect; nearly all actives have a fitted effect of over 50% in size
JMJD2E confirm – confirmation of inhibitors of human JMJD2E demethylase. shares compounds with JMJD2A Tudor inh. Recombinant JMJD2E, FDH-coupled NADH fluorescence (FDH is formaldehyde dehydrogenase). Potency, µM (doses to about 56.8 µM), inactives show at the top dose activity change, negative = inhibition, most hits filed as inhibitors. hit rate 93% among 140. AID 2677
FDH inh – blocks Pseudomonas putida formaldehyde dehydrogenase, flagging JMJD2E artifacts | FDH enzyme assay, NADH fluorescence kinetic | hit rate 10% among 140 | shares compounds with JMJD2A Tudor inh | Potency, µM (highest dose often 56.7 µM), for inactives: at the highest dose activity, negative = inhibition, hits mostly inhibitors
G9a inh-2 – inhibits human G9a histone lysine methyltransferase, hit confirmation; shares compounds with JMJD2A Tudor inh; G9a H3K9 monomethylation, AlphaScreen, 2 h; Potency, µM, actives largely listed as inhibitors; hit rate 89% among 370; AID 588344; further: potency means the concentration at half of the fitted maximal effect; nearly all actives have a fitted effect of over 65% in size
* marks the source's active call; other numbers are inactive results; ? = inconclusive; / = not tested or not shown; [ ] = remark or other dose. A selection: hits, their analogues and other compounds. The true share with any hit is near 12%. The call rests on the fitted dose curve; in most records, active means well fitted curve in the direction sought with a large enough effect; inconclusive means small, poorly fitted or top-dose-only effect, or another doubt; inactive means no such curve, though single readings can be large; an effect the other way counts as inactive or inconclusive.

SMILES	TDP1 block	G9a inh-1	HP1b chromo inh	Sfp inh	BAZ2B inh	JMJD2A Tudor inh	G9a inh-2	others
C=C(C)[C@H]1CC[C@]2(CO)CC[C@]3(C)[C@@H](CC[C@H]4[C@@]5(C)CC[C@@H](O)C(C)(C)[C@@H]5CC[C@@]43C)[C@H]12	10.8%[21 µM]	9.3%[21.5 µM]	/	1.2%	/	/	/
COc1ccc(NCc2nnc(SCC(=O)c3ccc(OC)cc3)n2C)cc1	9.4%	?	18.4%	-8.5%	-0.6%	56.2µM*	11.2*
CCn1cnc2cc(NCc3ccc(C)cc3)ccc21	-11.4%	1.58µM*	-10.4%	-9.1%	?	?	4.47*
CCCn1cnc2cc(NCc3ccc(OC)cc3OC)ccc21	7.3%	2.82µM*	-21.0%	/	39.8µM*	?	5.76*
O=C1N=c2ccccc2=C1c1sc(NS(=O)(=O)Cc2ccccc2)nc1O	/	-17.8%[59 µM]	6.1%	-4.5%	?	?	/
CC(C(=O)N1CCCCC1)N(C)CC(=O)Nc1cccc(F)c1 (stereo not drawn)	3.5%	?	-21.7%	/	15.8µM*	25.1µM*	44.7*
Cc1oc(-c2ccccc2)cc1C(=O)Nc1ccc(N(C)C)cc1	13.9%	2.24µM*	?	-14.4%	20µM*	50.1µM*	1.78*
CCOc1ccc(CNc2ccc3c(c2)ncn3C)cc1	8.7%	?	-17.8%	-17.4%	?	?	1.78*
COC(=O)c1cc2oc3ccccc3c2n1Cc1nc(-c2ccccc2Cl)oc1C	1.0%	-22.9%[59 µM]	31.4%	/	0.1%	-5.1%	/
FC(F)(F)c1ccc(/C=N/N2CCN(Cc3ccccc3)CC2)cc1	8.0%	?	?	13.8%	?	?	/
CC(=O)N1c2ccc3ccccc3c2C2C=CCC2C1c1ccc(Br)cc1 (stereo not drawn)	2.3%	?	/	-25.0%	?	/	/
CC(C)C(=O)Nc1ccc(N2CCCC2)cc1	0.0%	?	3.3%	79.4µM*	-38.0%	?	1*
O=C(Nc1ccc(N2CCCCCC2)cc1)c1ccccc1Cl	8.2%	2.51µM*	35.5µM*	-10.0%	28.2µM*	31.6µM*	7.08*
COc1cccc(NC(=O)N2CCCC(C(=O)NC3CCCCC3C)C2)c1 (stereo not drawn)	1.5%	10.5%	30.5%[57 µM]	11.2%	-17.0%	8.5%	/
CCN(CC)c1ccc(S(=O)(=O)N2CCOCC2)cc1NC(=O)Nc1ccccc1	-0.1%	/	1.1%	/	/	-10.3%	/
CC1=NN(c2nc3ccccc3[nH]2)C(=O)C1Cc1ccccc1 (stereo not drawn)	9.6%	?	34.8%	20.5%	22.4µM*	50.1µM*	/	JMJD2E confirm=5.76µM*;FDH inh=?
Cc1ccc(NC(=S)Nc2ccccn2)cc1C	1.4%	/	45.7%	-4.3%	-13.8%	3.6%	/
COc1ccc(S(=O)(=O)c2cc3cc(OC)ccc3oc2=O)cc1	1.2%	-0.7%[59 µM]	36.4%	/	-8.7%	-4.7%	/
Cc1cc(C)cc(C(=O)Nc2ccc(N3CCCC3)cc2)c1	-5.1%	-126.8%	-13.0%	50.1µM*	?	?	0.71*
COc1cc(C2C(C(C)=O)=C(O)C(=O)N2CCc2ccc(OC)c(OC)c2)ccc1O (stereo not drawn)	-8.1%	-35.9%[59 µM]	15.5%	-14.9%	?	-12.6%	/
Cc1cc(N2CCN(C)CC2)n2nc(-c3ccc(Cl)cc3)nc2n1	/	11.1%[59 µM]	18.4%	9.5%	2.4%	-17.6%	/
